# A selection: hits, their analogues and other compounds. The true share with any hit is near 5.7%.
# PI4K2A block: PI4K2A (human) kinase inhibition. activity change, negative = inhibition, % at 76.9 µM. purified PI4K2A, ADP-Glo luminescence, 1 h; hits give low values. hit rate 0.13% among 420,000; in the data active = activity change below about -50%; inconclusive = mostly about -30% to -49%;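 note: -100% = wells without enzyme as full effect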
# Target sequence (Q9BTU6 whole entry, looked up): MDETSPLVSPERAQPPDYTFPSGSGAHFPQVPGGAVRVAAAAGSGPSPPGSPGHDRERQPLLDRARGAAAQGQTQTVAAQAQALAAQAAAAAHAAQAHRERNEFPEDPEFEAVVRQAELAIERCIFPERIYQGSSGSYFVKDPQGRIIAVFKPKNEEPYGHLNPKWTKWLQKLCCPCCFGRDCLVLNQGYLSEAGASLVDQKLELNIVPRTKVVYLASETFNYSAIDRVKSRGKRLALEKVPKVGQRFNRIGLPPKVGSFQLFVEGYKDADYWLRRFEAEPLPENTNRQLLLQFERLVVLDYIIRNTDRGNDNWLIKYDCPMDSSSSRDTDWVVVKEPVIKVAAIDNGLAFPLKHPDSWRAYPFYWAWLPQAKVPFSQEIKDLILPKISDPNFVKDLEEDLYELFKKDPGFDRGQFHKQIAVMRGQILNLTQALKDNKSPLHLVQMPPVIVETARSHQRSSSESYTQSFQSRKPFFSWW
#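 Compounds are screened against recombinant PI4K2A using PI as substrate and ATP, the latter dispensed at 300 microM. Reactions run one hour at ambient temperature before ADP-Glo detection; full inhibition defined by wells lacking enzyme.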
# A549 tox: A549 cytotoxicity, counter-screen for Nrf2 inhibitors | A549 ARE-Fluc cells, CellTiter-Fluor viability, 18-24 h | Potency, µM (series often up to 46 µM), for inactives: at the top dose activity change, negative = cytotoxicity, usual class: inhibitors | hit rate 0.16% among 390,000 | AID 504648; note: potency is the fitted concentration of half-maximal effect
#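 A549 ARE-Fluc cells in 5% FBS OPTI-MEM, 5000 cells/well, rested 2 h then exposed to compounds in concentration-response for 18-24 h at 37 °C. Viability by CellTiter-Fluor fluorescence (Ex 405/Em 525) after 30 min; luciferase luminescence (BugLite, 15 min, RT) read afterwards.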
# Giardia kill: kills Giardia lamblia | Giardia lamblia trophozoite viability | activity change, % at 7.66 µM, hits read low | hit rate 0.15% among 340,000 | AID 540267; in the data active = activity change below about -80%; inconclusive = between about -30% and that limit;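 note: parasites exposed to compound for two days anaerobically before the ATP read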
#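 Trophozoite viability was measured as ATP-dependent luminescence, read 15-30 min after reagent addition. Before that, parasites at 100 cells/well were exposed to compounds for 48 h, anaerobically, at 37 deg C.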
# KB-V1 cytotox: kills drug-selected multidrug resistant KB-V1 cells. Potency, µM (series often up to 46.1 µM), actives largely listed as cytotoxic. hit rate 3.4% among 400,000. KB-V1 MDR cells viability, CellTiter-Glo, 72 h. AID 1347076; note: potency is the fitted concentration of half-maximal effect; nearly all actives have a fitted effect of over 60% in size
#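 In this primary screen, KB-V1 cells overexpressing P-gp are incubated with library compounds (lowest to highest concentration) for 72 h at 37 degrees C before a luminescent ATP viability read.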
# Nrf2 block: inhibitors of Nrf2 signaling. A549 ARE-Fluc reporter, luciferase luminescence, 18-24 h. Potency, µM (doses to about 46 µM), inactives show at the highest dose activity change, negative = inhibition, hits mostly inhibitors. hit rate 2.1% among 360,000. AID 504444; note: potency is the fitted concentration of half-maximal effect; nearly all actives have a fitted effect of over 60% in size
#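 A549 ARE_Fluc cells (5000/well, 5% FBS OPTI-MEM) pre-incubated 2 h, then treated with compounds 18-24 h at 37C/5% CO2 in concentration-response. CellTiter-Fluor viability read first; BugLite luciferase luminescence after 15 min at room temperature gives Nrf2 activity.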
# KB-3-1 cytotox: kills parental KB-3-1 adenocarcinoma cells. KB-3-1 viability, CellTiter-Glo ATP luminescence, 72 h. hit rate 1.4% among 400,000. AID 1347075. Potency, µM (top dose mostly 46.1 µM), most hits filed as cytotoxic; note: potency is the fitted concentration of half-maximal effect; nearly all actives have a fitted effect of over 60% in size
#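 Viability of parental KB-3-1 cells, measured by CellTiter-Glo luminescence, followed a 72 h incubation at 37 °C with pinned compounds in phenol-red-free DMEM containing 10% FBS.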
# * = called active by the depositor; i = inactive; ? = inconclusive; . = no result shown. Unless noted, calls come from the whole dose curve; as a rule, active = well fitted curve in the direction sought with a large enough effect; inconclusive = small, poorly fitted or top-dose-only effect, or another doubt; inactive = no such curve, though single readings can be large; an effect the other way counts as inactive or inconclusive. Unless noted, % is set by controls: 0 for no effect and ±100 for the full control effect.
SMILES,PI4K2A block,A549 tox,Giardia kill,KB-V1 cytotox,Nrf2 block,KB-3-1 cytotox
N#CCc1cc2ccc3cccc4ccc(c1)c2c34,-1,19%,-3,7.3µM*,17%,?
COC1=C(OC)C(=O)c2ccccc2C1=O,-24,.,.,.,.,.
Cc1ccc(C(=O)C[n+]2cc(-c3ccc(C)cc3)n3c2CCCCC3)cc1,-6,-3%,19,i,?,0.92µM*
COc1ccc(-c2cc(C(F)(F)F)nc(SCC(=O)NCc3cnn(C)c3C)n2)cc1OC,-1,-7%,-11,9.2µM*,1%,?
COc1ccc(C(=O)Cc2ccc(OC)c(OC)c2)cc1,-3,3%,-4,23µM*,?,i
O=C(CNc1cccc(C(F)(F)F)c1)N/N=C/c1cccc(Br)c1,2,0%,-3,i,?,i
CCOC(=O)c1c(CN2CCNCC2)nc2ccc(Cl)cc2c1-c1ccccc1,0,-11%,4,23µM*,4%,?
C=CCn1c(SCC(=O)c2[nH]c(C)c(C(=O)OCC)c2C)nc2scc(-c3ccc(OC)cc3)c2c1=O,-4,-3%,5,?,?,4.6µM*
COc1cccc(CNC(=O)Cn2c(-c3ccccc3)cc(C(C)=O)c2C)c1,-2,.,.,.,.,.
Cc1cc(Br)ccc1NC(=O)COC(=O)c1ccccc1OCC(N)=O,.,.,.,i,.,?
Cc1ccccc1CSCCNC(=O)c1ccccc1,4,4%,-7,16µM*,1%,i
Cc1ccc(C2CC(=O)c3cnc(N4CCc5ccccc5C4)nc3C2)cc1 (stereo not drawn),-7,2%,-13,23µM*,1%,i
Cc1ccc(NC(=S)Nc2ccc(OC(F)F)c(Cl)c2)cc1Cl,3,-3%,-11,21µM*,?,21µM*
CN(C(=O)c1cccc(NC(=O)Cc2ccc(NC(=O)C3CCCN(C(=O)CCc4ccccc4)C3)cc2)c1)C1CCCC1 (stereo not drawn),0,?,-2,i,21µM*,6.5µM*
CCC(=O)c1ccc(OCCn2cncn2)cc1,4,-5%,3,i,1%,i
O=C1CC(N2CCN(C/C=C/c3ccccc3)CC2)C(=O)N1Cc1ccc(N2CCCC2=O)cc1 (stereo not drawn),-2,-4%,-1,10µM*,?,?
Brc1ccc2c(c1)-c1ccccc1C1=NCCN12,6,.,.,10µM*,.,?
CCN(CC(=O)Nc1ccc(OC)cc1)C(=O)c1cc(-c2cccs2)nn1-c1ccccc1,-3,-28%,-16,21µM*,-26%,i
COc1ccc(CN(C)C(=O)/C=C/c2ccc(S(=O)(=O)N3CCOCC3)cc2)cc1F,-1,-5%,-15,?,?,i
Cc1cc2c(s1)c1cnn(Cc3ccc(Br)cc3F)c(=O)c1n2C,.,-1%,.,.,14%,.
CCc1nc2oc3ccccc3c(=O)c2c(=O)n1-c1ccc(C)cc1,-2,-6%,-19,i,i,i
Cc1ccc(-c2csc3ncnc(SCC(=O)Nc4nnc(C)s4)c23)cc1,-2,-18%,2,?,?,?
Cc1cc(NC(=O)CSCC(=O)N2CCN(c3cccc(C)c3C)CC2)no1,-2,-2%,30,i,-10%,i
CCOC(=O)CC[C@@]1(C(=O)OCC)C[C@@H](CC(=O)NCC23CC4CC(CC(C4)C2)C3)C(=O)N2CCCC=C21,-1,.,.,.,.,.
Cc1ccc(CCC(=O)Nc2cc(Cl)ccc2Cl)o1,-7,-1%,-22,i,4%,i
SMILES,PI4K2A block,A549 tox,Giardia kill,KB-V1 cytotox,Nrf2 block,KB-3-1 cytotox
COc1ccccc1OCC(=O)N/N=C/C=C/c1ccc([N+](=O)[O-])o1,-7,?,?,16µM*,?,?
Cc1ccc(S(=O)(=O)N2CCN(CC(=O)NC3CCCc4ccccc43)CC2)cc1C (stereo not drawn),10,0%,-4,?,?,?
Cc1ccc(-c2nc(CSCC(=O)NCc3cccnc3)c(C)o2)cc1,-1,?,34,3.7µM*,?,?
COc1ccc2c(CNCCc3ccccc3)c(C(=O)O)n(Cc3cccc(F)c3)c2c1,-2,-23%,.,.,.,.
CCCCCc1c(C)nc(N2CCc3ccccc32)[nH]c1=O,0,0%,15,3.3µM*,4%,?
Cc1cc(-c2ccccc2)nc(N/N=C/c2ccc([N+](=O)[O-])cc2)n1,4,-8%,-13,23µM*,?,i
CCCc1c(-c2ccc(Cl)cc2)ncn1CCc1ccccc1OC,-4,.,.,18µM*,.,?
Cc1ccc(C(C)C)c(OCC(=O)NCC2(N(C)C)CCCCC2)c1,1,-4%,.,?,?,?
COc1ccc(C2c3c(n(Cc4ccccc4)cnc3=N)Oc3ccc4ccccc4c32)cc1OC (stereo not drawn),.,-7%,.,.,3%,.
COc1ccc(-c2nc(N3CCN(S(=O)(=O)c4ccccc4)CC3)c3ccccc3n2)cc1,.,-5%,-12,.,-14%,.
CN(C)[C@H]1CCN(c2ccc3c(c2)OCCCN(C2CC2)S3(=O)=O)C1,-1,.,.,.,.,.
C[C@@H]1CN([C@@H](C)CO)C(=O)c2ccccc2-c2ccccc2CO[C@@H]1CN(C)S(=O)(=O)c1ccc(C(F)(F)F)cc1,1,.,.,16µM*,.,i
O=C(Nc1ccc(Cc2ccncc2)cc1)c1ccc(S(=O)(=O)N2CCOCC2)cc1,9,-5%,8,?,9.2µM*,i
CN(C)c1cc[n+](CC(=O)Nc2ccc(Oc3ccccc3)cc2)cc1,0,-16%,21,?,23µM*,16µM*
Clc1ccccc1/C=N/NC1=Nc2cccc3cccc1c23,0,?,-3,i,?,i
COc1ccccc1N1CCN(N=Cc2ccccc2Br)CC1,-4,.,.,.,.,.
